Laboratory results from PubChem BioAssay AID1159580 (chemical genetic matrix, 2015).
Several values for one entry are separate records, joined by “and”; a condition that tells them apart may be missing. Equal values may be shown once. In all, about 5,500 compounds went through this assay and about 2,000 (36%) were called active. Inconclusive results (about 18%) are left out. Cut-off read from the data, not from the text of the source: active = normalized growth mostly below about 0.91 (no sharp cut-off); inconclusive = no clear call, values can overlap the other calls; inactive = mostly above about 0.92. This is one part of the list.

Assay: chemical genetic growth profiling, strain panel (AID 1159580);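 note: tested at 20 µM; growth read once vehicle control cultures reached saturation at 30 °C; 1 = growth at the plate median or of vehicle wells; lower values mean less growth of the strain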
Settings: S. cerevisiae deletion strains, growth OD

Measured: normalized growth

CC(=O)OCC1=C(C(=O)O)N2C(=O)[C@@H](NC(=O)Cc3cccs3)[C@H]2SC1
inactive: locus YAL013W, strain DEP1, active compounds read low 0.991 | locus YAL021C, strain ccr4, active compounds read low 1.03 | locus YAL026C, strain drs2, active compounds read low 0.991 | locus YAL030W, strain snc1, active compounds read low 1.02 | locus YBL061C, strain skt5, active compounds read low 1.03 | locus YBR009C, strain hhf1, active compounds read low 0.974 | locus YBR021W, strain FUR4, active compounds read low 1.01 | locus YBR023C, strain chs3, active compounds read low 1.03 | locus YBR171W, strain sec66, active compounds read low 1.02 | locus YBR229C, strain ROT2, active compounds read low 0.948 | locus YBR231C, strain swc5, active compounds read low 0.988 | locus YBR279W, strain paf1, active compounds read low 0.987 | locus YCL011C, strain gbp2, active compounds read low 0.973 | locus YCL016C, strain dcc1, active compounds read low 0.986 | locus YCL029C, strain bik1, active compounds read low 0.984 | locus YCL069W, strain vba3, active compounds read low 1.01 | locus YCR088W, strain abp1, active compounds read low 1.01 | locus YDL005C, strain med2, active compounds read low 1.03 | locus YDL035C, strain GPR1, active compounds read low 0.96 | locus YDL040C, strain nat1, active compounds read low 1.02 | locus YDL074C, strain BRE1, active compounds read low 0.993 | locus YDL101C, strain DUN1, active compounds read low 0.989 | locus YDL134C, strain PPH21, active compounds read low 0.959 | locus YDL185W, strain tfp1, active compounds read low 0.965 | locus YDL192W, strain arf1, active compounds read low 0.977 | locus YDR001C, strain nth1, active compounds read low 1.02 | locus YDR069C, strain doa4, active compounds read low 1.03 | locus YDR101C, strain arx1, active compounds read low 0.972 | locus YDR137W, strain rgp1, active compounds read low 0.962 | locus YDR150W, strain NUM1, active compounds read low 0.983 | locus YDR159W, strain sac3, active compounds read low 1.05 | locus YDR162C, strain NBP2, active compounds read low 0.948 | locus YDR195W, strain ref2 1.04 | locus YDR297W, strain sur2, active compounds read low 1.02 | locus YDR318W, strain mcm21, active compounds read low 0.991 | locus YDR334W, strain swr1, active compounds read low 0.986 | locus YDR335W, strain msn5, active compounds read low 0.99 | locus YDR388W, active compounds read low 0.981 | locus YDR392W, strain spt3, active compounds read low 0.959 | locus YDR502C, strain sam2, active compounds read low 0.997 | locus YEL003W, strain gim4, active compounds read low 1 | locus YEL037C, strain rad23, active compounds read low 1 | locus YEL061C, strain CIN8 (second series), active compounds read low 1.01 | locus YEL061C, strain CIN8, active compounds read low 0.984 | locus YER015W, strain faa2, active compounds read low 0.972 | locus YER016W, strain bim1, active compounds read low 0.987 | locus YER110C, active compounds read low 0.972 | locus YER111C, strain swi4, active compounds read low 0.995 | locus YER155C, strain BEM2 (second series), active compounds read low 1 | locus YER155C, strain BEM2, active compounds read low 1 | locus YER167W, strain BCK2, active compounds read low 0.986 | locus YFR010W, strain ubp6, active compounds read low 1.01 | locus YGL078C, strain dbp3, active compounds read low 0.987 | locus YGL086W, strain mad1, active compounds read low 0.979 | locus YGL167C, strain pmr1, active compounds read low 1.02 | locus YGL173C, strain kem1, active compounds read low 0.987 | locus YGL227W, strain vid30, active compounds read low 1.04 | locus YGL240W, strain doc1, active compounds read low 1.06 | locus YGL248W, strain PDE1, active compounds read low 1.01 | locus YGL253W, strain hxk2, active compounds read low 1 | locus YGR135W, strain pre9, active compounds read low 1.04 | locus YGR252W, strain gcn5, active compounds read low 1.03 | locus YHR013C, strain ard1, active compounds read low 1.03 | locus YHR027C, strain rpn1, active compounds read low 0.994 | locus YHR030C, strain SLT2, active compounds read low 0.977 and 0.94 | locus YHR079C, strain IRE1 (second series), active compounds read low 0.995 | locus YHR079C, strain IRE1, active compounds read low 0.976 | locus YHR094C, strain hxt1, active compounds read low 0.982 | locus YHR129C, strain ARP1, active compounds read low 0.984 | locus YHR142W, strain chs7, active compounds read low 0.995 | locus YHR200W, strain rpn10, active compounds read low 0.983 | locus YIL066C, strain RNR3, active compounds read low 0.972 | locus YIL073C, strain SPO22, active compounds read low 1.04 | locus YIL125W, strain kgd1, active compounds read low 0.983 | locus YIR030C, strain dcg1, active compounds read low 0.99 | locus YJL092W, strain hpr5, active compounds read low 1.01 | locus YJL095W, strain BCK1 (second series), active compounds read low 1 | locus YJL095W, strain BCK1, active compounds read low 1.05 and 0.96 | locus YJL115W, strain asf1, active compounds read low 1.02 | locus YJL129C, strain trk1, active compounds read low 1.05 | locus YJL134W, strain LCB3, active compounds read low 0.99 | locus YJL154C, strain vps35, active compounds read low 1.02 | locus YJL164C, strain tpk1, active compounds read low 0.972 | locus YJL166W, strain qcr8, active compounds read low 0.996 | locus YJL168C, strain set2, active compounds read low 0.986 | locus YJL187C, strain SWE1 (second series), active compounds read low 1.01 | locus YJL187C, strain SWE1, active compounds read low 1.01 | locus YJR043C, strain POL32, active compounds read low 0.963 | locus YJR066W, strain TOR1, active compounds read low 0.995 | locus YJR075W, strain HOC1, active compounds read low 1 | locus YKL009W, strain mrt4, active compounds read low 1 | locus YKL068W, active compounds read low 0.977 | locus YKL085W, strain MDH1 (second series), active compounds read low 0.966 | locus YKL085W, strain MDH1, active compounds read low 0.966 | locus YKL160W, strain elf1, active compounds read low 1.01 | locus YKR001C, strain vps1, active compounds read low 0.986 | locus YKR026C, strain gcn3, active compounds read low 1.04 | locus YKR091W, strain srl3, active compounds read low 0.999 | locus YLL001W, strain dnm1, active compounds read low 0.992 | locus YLL026W, active compounds read low 1.02 | locus YLL041C, strain sdh2, active compounds read low 1.02 | locus YLR027C, strain aat2, active compounds read low 1.01 | locus YLR039C, strain RIC1, active compounds read low 0.986 | locus YLR058C, strain SHM2, active compounds read low 0.978 | locus YLR102C, strain apc9, active compounds read low 0.987 | locus YLR113W, strain HOG1, active compounds read low 0.971 | locus YLR221C, strain rsa3, active compounds read low 0.996 | locus YLR258W, strain gsy2, active compounds read low 1 | locus YLR262C, strain YPT6 (second series), active compounds read low 1.01 | locus YLR262C, strain YPT6, active compounds read low 0.937 | locus YLR268W, strain sec22, active compounds read low 0.975 | locus YLR320W, strain mms22, active compounds read low 0.978 | locus YLR330W, strain CHS5, active compounds read low 0.99 | locus YLR342W, strain FKS1 (second series), active compounds read low 1 | locus YLR342W, strain FKS1, active compounds read low 0.992 | locus YLR357W, strain rsc2, active compounds read low 0.991 | locus YLR370C, strain arc18, active compounds read low 1 | locus YLR371W, strain rom2, active compounds read low 0.998 | locus YLR384C, strain iki3, active compounds read low 1.03 | locus YLR418C, strain cdc73, active compounds read low 1.01 | locus YML016C, strain PPZ1, active compounds read low 0.996 | locus YML032C, strain rad52, active compounds read low 0.98 | locus YML120C, strain ndi1, active compounds read low 1 | locus YML124C, strain tub3, active compounds read low 0.985 | locus YMR058W, strain fet3, active compounds read low 0.923 | locus YMR078C, strain ctf18, active compounds read low 0.986 | locus YMR125W, strain sto1, active compounds read low 1.03 | locus YMR129W, active compounds read low 1.02 | locus YMR205C, strain PFK2, active compounds read low 1.02 | locus YMR223W, strain ubp8, active compounds read low 1.01 | locus YMR231W, strain pep5, active compounds read low 1.01 | locus YMR263W, strain SAP30, active compounds read low 0.998 | locus YMR307W, strain GAS1, active compounds read low 0.898 | locus YNL067W, strain RPL9B, active compounds read low 1.01 | locus YNL071W, strain lat1, active compounds read low 0.994 | locus YNL183C, strain NPR1, active compounds read low 0.919 | locus YNL209W, strain ssb2, active compounds read low 1 | locus YNL233W, strain BNI4, active compounds read low 1.03 | locus YNL248C, strain rpa49, active compounds read low 0.993 | locus YNL250W, strain rad50, active compounds read low 0.995 | locus YNL271C, strain bni1, active compounds read low 1 | locus YNL298W, strain CLA4, active compounds read low 0.979 | locus YNL307C, strain MCK1, active compounds read low 0.988 | locus YNL322C, strain KRE1 (second series), active compounds read low 1.01 | locus YNL322C, strain KRE1, active compounds read low 0.989 | locus YNR049C, strain mso1, active compounds read low 1.02 | locus YNR052C, strain pop2, active compounds read low 0.985 | locus YOL006C, strain TOP1, active compounds read low 1.13 | locus YOL012C, strain htz1 0.756 | locus YOL147C, strain pex11, active compounds read low 0.986 | locus YOR001W, strain rrp6, active compounds read low 1.02 | locus YOR061W, strain CKA2, active compounds read low 0.968 | locus YOR069W, strain VPS5, active compounds read low 0.987 | locus YOR070C, strain gyp1, active compounds read low 0.995 | locus YOR080W, strain dia2, active compounds read low 1.02 | locus YOR083W, strain WHI5, active compounds read low 0.993 | locus YOR106W, strain vam3, active compounds read low 0.981 | locus YOR136W, strain idh2, active compounds read low 0.983 | locus YOR144C, strain elg1, active compounds read low 0.988 | locus YOR184W, strain ser1, active compounds read low 1 | locus YOR231W, strain MKK1, active compounds read low 0.972 | locus YOR265W, strain rbl2, active compounds read low 1.02 | locus YOR270C, strain vph1, active compounds read low 0.925 | locus YOR290C, strain snf2, active compounds read low 0.992 | locus YOR316C, strain cot1, active compounds read low 0.973 | locus YPL051W, strain arl3, active compounds read low 0.995 | locus YPL055C, strain LGE1, active compounds read low 0.989 | locus YPL078C, strain atp4, active compounds read low 1.02 | locus YPL106C, strain sse1, active compounds read low 0.945 | locus YPL240C, strain hsp82, active compounds read low 1.04 | locus YPL256C, strain CLN2, active compounds read low 0.962 | locus YPR119W, strain clb2, active compounds read low 0.984 | locus YPR141C, strain kar3, active compounds read low 0.983 | locus YPR163C, strain tif3, active compounds read low 0.984 | locus YPR167C, strain met16, active compounds read low 0.997 | strain wtn01, active compounds read low 1
